# Test system: HL-1
# Test: protection of cardiomyocytes from stress damage, SAR follow-up, cell-based, panel, H9c2 and HL-1, ATP luminescence, set 2 (AID 651871);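 also: cells exposed to stressor for 2 h before ATP readout; reference of the scale not given here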
# Conditions: H9c2/HL-1 cardiomyocytes, 2-deoxyglucose stress, with 2-deoxyglucose, run 2, at 19.8 µM (top of the series)
smiles,measurement,value
COc1ccc2c(c1OC)C(=O)N1c3ccccc3C(=O)N(Cc3cccc(Cl)c3Cl)C21 (stereo unspecified),activity (protection/inhibition),23.7%
